Spn DPM-DC inh: S. pneumoniae DPM-DC inhibitors, primary screen, biochemical, PK/LDH-coupled NADH fluorescence; diphosphomevalonate decarboxylase (Streptococcus pneumoniae D39); purified DPM-DC; calls only at 10 µM; 65,000 tested, 0.49% active; AID 556, 2006;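 active = the 320 compounds with the highest percent inhibition in the single-dose primary screen, excluding strongly autofluorescent ones, cut at about 32% in these data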;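 note: kinetic rate of NADH fluorescence loss reporting ADP formed by the decarboxylase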
Autofluor 339: intrinsic fluorescence of library compounds, ex339/em460 – biochemical, MLSMR library, data from DPM-DC assay, artefact control, profiling panel | compound autofluorescence, ex339/em460 nm, NADH buffer; stronger effect = higher value; 1 = no-compound wells, NADH background | fluorescence fold increase at 10 µM | 65,000 tested, 5.5% active | AID 709, 2007;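 active = at 10 µM, mean starting fluorescence two-fold or more over control wells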;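 note: signal is the first read of a kinetic run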
MK inhibit: S. pneumoniae MK inhibitors, primary screen, biochemical, PK/LDH-coupled NADH absorbance | mevalonate kinase [Streptococcus pneumoniae D39] | purified MK, PK/LDH-coupled NADH absorbance 340 nm | inhibition, % at 10 µM | 65,000 tested, 0.48% active;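 active = ranked among the strongest by inhibition in the single 10 µM screen, a fixed top-ranked set picked for dose follow-up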
NADH enzymes: inhibitors of PK/LDH coupling enzymes, profiling panel, artefact control, biochemical, MLSMR library | coupled PK/LDH NADH assays, four targets | IC50, µM (series often up to 10 µM) | 65,000 tested, 0.02% active | AID 774, 2007;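 active = single-dose screening hits from any of four coupled enzyme assays that gave an IC50 when retested across doses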;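 note: the DPM-DC format reads NADH fluorescence rather than 340 nm absorbance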
A340 absorber: compound light absorbance at 340 nm, profiling panel, artefact control, biochemical, MLSMR library, data from PS, PMK, MK assays; AID 708, 2007; 65,000 tested, under 10 active; fold change at 10 µM; compound absorbance at 340 nm, fold over control;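 active = at 10 µM dose, initial 340 nm absorbance at least 2 fold that of control wells; inactive = change under 2 fold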;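 note: initial absorbance extrapolated from kinetic A340 decline of NADH oxidation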
Spn PMK inh: S. pneumoniae PMK inhibitors, primary screen, biochemical, mevalonate pathway, pilot trial included | inhibition, % at 10 µM | 65,000 tested, 0.49% active | purified PMK, PK/LDH-coupled NADH absorbance 340 nm | phosphomevalonate kinase (Streptococcus pneumoniae D39) | AID 539, 2006;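 active = top-ranked compounds by inhibition in the single 10 µM screen, taking a fixed number of the strongest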
Numbers stand for hits; - = inactive; . = no result shown; + = active, no number. Most compounds without a hit are left out; they make up all but 6.5% or so of the library.

SMILES | Spn DPM-DC inh | Autofluor 339 | MK inhibit | NADH enzymes | A340 absorber | Spn PMK inh
CCCCC(CC)C(=O)Nc1ccccc1C(=O)NC(C)C (stereo unspecified) | - | - | - | - | - | -
O=c1cc(NCCO)c2ccccc2o1 | - | - | - | - | - | -
CC(=O)NC(CCS(C)(=O)=O)C(=O)Nc1c(C)cccc1C (stereo unspecified) | - | - | 47.0 | - | - | -
O=C(CCn1c(=S)[nH]c2ccccc2c1=O)N1CCOCC1 | - | - | - | - | - | -
Cc1cc(-c2ccccc2)nc2cc(C(N)=O)nn12 | + | 2 | - | - | - | -
COCc1nc(-c2ccc(-c3ccc(C)cc3)nc2OC)no1 | - | - | - | - | - | -
Cc1ccc(NC(=O)C(C)N2C(=O)c3ccccc3C2=O)cc1 (stereo unspecified) | - | - | - | - | - | -
Cc1ccccc1N1CCN(c2ncnc3c2cnn3Cc2ccc(Cl)cc2)CC1 | - | - | - | - | - | -
Nc1nc(N)c2nc(-c3ccccc3)c(N)nc2n1 | . | 2.5 | - | - | - | -
Cc1cc(N2CCC(C(=O)NC3CCCCC3)CC2)nc(-c2ccccc2)n1 | - | - | - | - | - | -
C=CCn1c(=N)c(C(=O)OCC)cc2c(=O)n3cccc(C)c3nc21 | . | 2.3 | - | - | - | -
S=c1[nH]nc(CSc2nc3ccccc3s2)o1 | - | - | - | - | - | -
CC(C)C(NC(=O)OC(C)(C)C)C(=O)N1CCCC1C(=O)NC(Cc1ccccc1)C(N)=O (stereo unspecified) | - | - | - | - | - | -
Cn1ccnc1Sc1nc2ccccc2nc1NS(=O)(=O)c1ccccc1 | - | - | - | - | - | -
CCOc1cc(S(=O)(=O)NCc2ccco2)c(OCC)cc1-n1cnnn1 | . | 3.2 | - | - | - | -
O=S1(=O)NC2CCCCCN2c2ccc(F)cc21 (stereo unspecified) | - | 3.64 | - | - | - | -
O=c1c[n+]([O-])c2ccccc2n1OCc1c(F)cccc1F | - | - | - | - | - | 12
COCCn1nnnc1CN(CCc1ccccc1)Cc1cc2ccc(C)cc2[nH]c1=O | - | - | - | - | - | -
CSc1ccc2[nH]c(=O)cc(C)c2c1 | . | 3.8 | - | - | - | -
COc1ccc(CCn2c(=N)c(C#N)cc3c(=O)n4ccccc4nc32)cc1 | - | - | - | - | - | -
CCOCCn1c(CN2CCOCC2)nc2c1c(=O)[nH]c(=O)n2C | - | - | - | - | - | -
O=C1NC(c2cccs2)Nc2ccccc21 (stereo unspecified) | . | 2.5 | - | - | - | -
O=C(CNS(=O)(=O)c1ccc(Br)s1)N1CCN(c2ncccn2)CC1 | - | - | - | - | - | -
COC(=O)c1cc(NCc2c(F)cccc2Cl)ccc1N1CCOCC1 | + | 2.6 | - | - | - | -
CC1CCc2cc(F)cc3c(O)c(C(=O)Nc4cnccn4)c(=O)n1c23 (stereo unspecified) | - | - | - | - | - | -
SMILES | Spn DPM-DC inh | Autofluor 339 | MK inhibit | NADH enzymes | A340 absorber | Spn PMK inh
Cc1cccc2cc(C#N)c(NCCNS(=O)(=O)c3ccc4c(c3)OCCO4)nc12 | - | 2.15 | - | - | - | -
O=C(Nc1ccc(-c2noc(COc3ccccc3Cl)n2)cc1)c1ccco1 | - | - | - | - | - | 32
CCN(CC)CCCNC(=O)c1cc(-c2ccc(Cl)c(Cl)c2)on1 | - | - | - | - | - | -
CCNc1oc(-c2cccc3ccccc23)nc1C#N | . | 2.1 | - | - | - | -
Cc1coc2cc3oc(=O)c4c(c3cc12)CCCC4 | - | - | - | - | - | -
CN1C(=O)N(c2ccccc2)C(Nc2nncs2)C1(C)C (stereo unspecified) | - | - | - | - | - | -
Cc1nn(Cc2ccccc2)c2c1C(c1ccncc1)C(C#N)=C(N)O2 (stereo unspecified) | - | - | - | - | - | 31
CCOC(=O)c1sc2cccc(F)c2c1N | . | 2.7 | - | - | - | -
CS(=O)(=O)N1CCCC(C(=O)NCCCN2CCOCC2)C1 (stereo unspecified) | - | - | - | - | - | -
Cn1c(=O)c2nc(-c3ccc(Cl)cc3Cl)oc2c2ccccc21 | . | 2.04 | - | - | - | -
COc1ccc(-c2cc(C(F)(F)F)nc(SCC(=O)NCc3ccco3)n2)cc1OC | . | 2.7 | - | - | - | -
CC(C)Nc1oc(-c2cccc3ccccc23)nc1C#N | . | 3.8 | - | - | - | -
COc1ccc(-c2cc3nc(C)c(CCC(=O)NCc4ccco4)c(C)n3n2)c(OC)c1 | - | 2.2 | - | - | - | -
CCOC(=O)CCc1c(C)n(CC)c2cc(-c3ccccc3OC)nn2c1=O | - | 3.6 | - | - | - | -
CC1Cn2c(nnc2-c2cc3ccccc3cc2O)S1 (stereo unspecified) | - | 2.91 | - | - | - | -
CCc1c(C)nc(SCC(=O)N2CCc3ccccc32)[nH]c1=O | - | - | - | - | - | -
COC(=O)c1ccc(OC(=O)c2ccco2)cc1 | - | - | - | - | - | -
O=c1c2ccccc2nc(-c2ccccc2)n1Cc1ccco1 | - | - | - | - | - | -
COc1ccc(N=c2oc3cc(O)ccc3cc2C(=O)NCC2CCCO2)c(OC)c1 (stereo unspecified) | . | 3.8 | - | - | - | -
CCOC(=O)CNC(=O)CSc1nnc(-c2ccccc2OC)n1CC | - | - | - | - | - | -
CC(C)CCNC(=O)c1cnn2c(C(F)(F)F)cc(-c3ccco3)nc12 | - | 3 | - | - | - | -
CSc1ccc(/C=N/n2nnnc2N)cc1 | . | 5.02 | - | - | - | -
Cc1ccc2[nH]c(=S)cc(C)c2c1 | - | - | - | - | - | -
O=C(Nc1ccc2oc(-c3ccncc3)nc2c1)c1cccs1 | . | - | - | - | - | -
Nc1nc(-c2ccc(Cl)cc2Cl)cn1N | - | - | - | - | - | -
COc1ccc2c(c1)CCc1cc(C(=O)N3CCN(c4ccc(N5CCOCC5)nn4)CC3)sc1-2 | . | 2.46 | - | - | - | -
OC(CNCCc1ccccc1)c1ccccc1 (stereo unspecified) | - | - | - | - | - | -
